Drawing on PubChem BioAssay (EPA / NIEHS), this text covers AC50 and outcome for 40 compounds.

SMILES strings stand for the structures. Records with an inconclusive call do not appear. Active and inactive are the calls of the source. Rule for the calls: active = hit-call score of the fitted dose curve at least 0.9, where 1 is the maximum; inconclusive = response in the unintended direction; inactive = score below 0.9.

Read-out in this experiment: xenobiotic metabolism (CYP1A2), CYP1A2 (gene 1544)
The experiment is described as follows: CLD_CYP1A2_24hr: CellzDirect (CLD) Gene Expression Assay for xenobiotic metabolism (CYP1A2) at 24 hours (AID 2283683). The procedure:
CLD_24hr is a cell-based, multiplexed-readout assay that uses hepatocyte, a human liver primary cell, with measurements taken at 24 hours after chemical dosing in a 96-well plate.CLD_CYP1A2_24hr is one of 16 assay component(s) measured or calculated from the CLD_24hr assay. It is designed to make measurements of mRNA induction, a form of inducible reporter, as detected with chemiluminescence signals by Quantitative Nuclease Protection Assay (qNPA) technology.Data from the assay component CLD_CYP1A2_24hr was analyzed at the endpoint, CLD_CYP1A2_24hr, in the positive analysis fitting direction relative to DMSO as the negative control and baseline of activity. Using a type of inducible reporter, gain-of-signal activity can be used to understand changes in the reporter gene as they relate to the gene CYP1A2. Furthermore, this assay endpoint can be referred to as a primary readout. To generalize the intended target to other relatable targets, this assay endpoint is annotated to the cyp intended target family, where subfamily is xenobiotic metabolism.
Human hepatocyte cultures were treated daily for two consecutive days with fresh dosing solutions containing appropriate concentrations of the 320 ToxCast chemicals (chemical identities were blinded to CellzDirect and other ToxCast collaborators), vehicle control (0.2% DMSO), and positive control inducers as summarized in Table 1. Due to the large number of treatment groups and chemicals examined, the ToxCast chemicals were divided into two groups (spanning two independent cultures of hepatocytes from separate donor preparations (Hu778: ToxCast plates 1 and 2; Hu776: ToxCast plates 3 and 4). Each preparation of human hepatocyte cultures was treated with respective vehicle control, medium only control, set of six positive controls/reference chemicals for the five hepatic receptor pathways, and a subset of eight of the ToxCast chemicals (indoxacarb, pyrithiobac-sodium, norflurazon, cyhalofop-butyl, methomyl, thiram, acetochlor, and propiconazole). These replicate data, coupled with internal replicates designed within the blinded ToxCast chemical library, provided additional data to evaluate interindividual differences between hepatocyte preparations and their potential impact on chemical profiles.Cell morphology and integrity were evaluated using phase-contrast microscopy as an indicator of hepatocyte cell health (Tyson & Green, 1987). Cultures for each treatment group (i.e., media, vehicle [0.2% DMSO], positive control inducers [multiple concentrations], and the ToxCast chemicals [multiple concentrations]) were observed and cell morphology was assessed relative to vehicle control cultures at each harvest time point (0, 6, 24, or 48 h). […] Images were evaluated at the conclusion of the study to assess changes in cell integrity and account for the effects of chemical exposure on uncharacteristic changes in concentration-dependent gene expression profiles. The results from these determinations of apparent cytotoxicity were annotated (yes/no) alongside the corresponding qNPA data for reference.At the conclusion of each treatment period, hepatocyte cultures (96-well) were washed with 1 volume of HBSS, lysed by addition of 25 ul ArrayPlate lysis buffer (HTG, Tucson, AZ), and 70 ul/well of Denaturation Oil, denatured by incubation at 95C for 10 min, and frozen at approximately -70C until analysis by nuclease protection assay (qNPA) (Roberts et al., 2007). For qNPA analysis, cell lysates were thawed at 50C for approximately 30 min, qNPA probes were added, and samples were incubated at 95C for 10 min to begin the detection process by denaturing the target RNA, dissociating the duplexes and secondary structure hybridization. At the conclusion of the hybridization period, S1 nuclease reagent was added to each sample to digest all nonprotected nucleotides at 50C for 60-90 min. […]
Turning to `CCCSP(=O)(OCC)SCCC`, the AC50 (commonly the midpoint of the concentration-response curve, whichever way the signal moves) was 4.21 µM (active). `CC[C@H](C)[C@H]1O[C@]2(C=C[C@@H]1C)C[C@@H]1C[C@@H](C/C=C(\C)[C@@H](O[C@H]3C[C@H](OC)[C@@H](O[C@H]4C[C@H](OC)[C@@H](NC)[C@H](C)O4)[C@H](C)O3)[C@@H](C)/C=C/C=C3\CO[C@@H]4[C@H](O)C(C)=C[C@@H](C(=O)O1)[C@]34O)O2`: the result was inactive.

Consider `CCOC(=O)COc1cc(-c2nn(C)c(OC(F)F)c2Cl)c(F)cc1Cl`, for which the outcome was inactive. Consider `CN(C)NC(=O)CCC(=O)O`, for which the compound was classed as inactive. For `CCCSP(=O)(OCC)Oc1ccc(Br)cc1Cl` (stereo not given), the AC50 is 4.13 µM (active). The same measure, in the same setting: then `CCOP(=S)(OCC)OC(Cl)C(Cl)(Cl)Cl` (stereo not given), with 15.5 µM (active). As for `CON=C(C(=O)OC)c1ccccc1CON=C(C)c1cccc(C(F)(F)F)c1`, the compound was called inactive. For `CCOP(=O)(OCC)Oc1cc(C)nc(C(C)C)n1`, the AC50 is 30.7 µM (active). For `CCC(=NOC/C=C/Cl)C1=C(O)CC(C2CCOCC2)CC1=O` (stereo not given), the compound was called inactive. As for `COP(=O)(OC)OC(Br)C(Cl)(Cl)Br` (stereo not given), the compound was classed as inactive.

Turning to `CC(C1CC1)C(O)(Cn1cncn1)c1ccc(Cl)cc1` (stereo not given), the AC50 was 4.89 µM (active). Turning to `CC(COc1ccc(Oc2ccccc2)cc1)Oc1ccccn1` (stereo not given), the result was inactive.

On to `CCOP(=S)(OCC)SCCSCC`, for which the AC50 is 6.62 µM (active). For `CC(C)=CC1C(C(=O)OCN2C(=O)C3=C(CCCC3)C2=O)C1(C)C` (stereo not given), the outcome was inactive. Still for that read-out and setting: next, `CNC(=O)ON=C(SC)C(=O)N(C)C`: “inactive”; `CN1COCN(Cc2cnc(Cl)s2)C1=N[N+](=O)[O-]`: “inactive”. For `CCCCN(CC)c1c([N+](=O)[O-])cc(C(F)(F)F)cc1[N+](=O)[O-]`, the AC50 was 7.29 µM (active). `Nc1nc(N)nc(NC2CC2)n1`: the compound was called inactive. `O=c1ccc(=O)[nH][nH]1`: the outcome was inactive. For `CSC1=N[C@@](C)(c2ccccc2)C(=O)N1Nc1ccccc1`, the AC50 is 3.97 µM (active). On the same count and under the same terms, next, `O=[N+]([O-])c1cc(C(F)(F)F)c(Cl)c([N+](=O)[O-])c1Nc1ncc(C(F)(F)F)cc1Cl`: 0.508 µM (active); `CCOP(=S)(Oc1cnc(C(C)(C)C)nc1)OC(C)C` (stereo not given): 6.43 µM (active).

On to `COc1cccc(C(=O)NN(C(=O)c2cc(C)cc(C)c2)C(C)(C)C)c1C`, for which the AC50 was 32.6 µM (active). `CN(C)[C@@H]1C(=O)C(C(N)=O)=C(O)[C@@]2(O)C(=O)C3=C(O)c4c(O)cccc4[C@@](C)(O)[C@H]3[C@H](O)[C@@H]12`: the compound was classed as inactive.

On to `CCCOCC(=Nc1ccc(Cl)cc1C(F)(F)F)n1ccnc1`, for which the concentration at half-maximal activity (AC50) was 1.89 µM (active). The same measure, in the same setting: next, `CNc1cnn(-c2cccc(C(F)(F)F)c2)c(=O)c1Cl`: 5.72 µM (active).

In the case of `CCNc1nc(Cl)nc(NC(C)(C)C#N)n1`, the compound was called inactive.

`O=C(O)c1cc(Oc2ccc(C(F)(F)F)cc2Cl)ccc1[N+](=O)[O-]`: the compound was classed as inactive. Regarding `CCc1cccc(C)c1N(C(=O)CCl)C(C)COC` (stereo not given), the AC50 was 3.97 µM (active). The same measure, in the same setting: next, `CCOP(=S)(OCC)Oc1ccc2c(C)c(Cl)c(=O)oc2c1`: 0.527 µM (active). `C#CC(C)(C)NC(=O)c1cc(Cl)cc(Cl)c1`: the compound was called inactive. For `Nc1c(Cl)cc([N+](=O)[O-])cc1Cl`, the AC50 was 20 µM (active). As to `COP(=O)(NC(C)=O)SC` (stereo not given), the outcome was inactive. Same read-out and setting: then `CNC(=O)ON=C(C)SC`, with “inactive”; and `CC(Oc1cccc(Cl)c1)C(=O)O` (stereo not given), with “inactive”.

In the case of `CSc1nc(NC(C)C)nc(NC(C)C)n1`, the AC50 is 2.63 µM (active). As to `CCCCSP(=O)(SCCCC)SCCCC`, the AC50 is 2.48 µM (active).

Take `Cc1cc(C2CC2)nc(Nc2ccccc2)n1`: the half-maximal activity concentration (AC50) was 4.15 µM (active). For the compound `Cc1nn(-c2cc(NS(C)(=O)=O)c(Cl)cc2Cl)c(=O)n1C(F)F`, the outcome was inactive.

Regarding `CCOP(=S)(OCC)Oc1cc(C)nc(C(C)C)n1`, the AC50 is 7.6 µM (active).
